Reference: PubChem BioAssay AID1240 (Sanford-Burnham Center for Chemical Genomics, 2008)
Screen size: about 50,000 compounds; about 800 (1.6%) showed an effect of 50% or more. Many of the other results were omitted from the sample, so strong results are more common in it than they were.

The molecules below were run against Bcl-2-like protein 10 (Homo sapiens) (UniProt Q9HD36) (assay: Phenotype converters, Bcl-B/TR3 peptide binding displacement, primary biochemical FP (AID 1240;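 note: 0% = Bcl-B with tracer peptide and DMSO and 100% = tracer peptide lacking Bcl-B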)). Conditions: GST-Bcl-B / FITC-TR3 peptide fluorescence polarization; stronger effect = higher value; compound at 3.75 mg/L.
Chain of Bcl-2-like protein 10 (Homo sapiens) (Q9HD36 whole entry, looked up): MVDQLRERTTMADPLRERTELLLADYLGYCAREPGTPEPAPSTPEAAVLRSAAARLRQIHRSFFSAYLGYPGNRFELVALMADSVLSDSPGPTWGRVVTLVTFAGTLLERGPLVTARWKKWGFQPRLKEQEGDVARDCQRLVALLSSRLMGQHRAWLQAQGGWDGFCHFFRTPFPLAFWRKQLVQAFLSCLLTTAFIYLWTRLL

SMILES | displacement
C=CCN1C(=O)/C(=C\c2cccc(OCc3cccc4ccccc34)c2)SC1=S | 15.9%
FC(F)(F)c1nc2ccccc2n1CC#CCn1c(C(F)(F)F)nc2ccccc21 | -1.1%
COc1ccc(C(C)N(C)CCC(c2ccccc2)c2ccccc2)cc1OC (stereo not given) | 5.7%
CC1=C(C(=O)OC(C)C)C(c2ccc(Cl)c(Cl)c2)N2C(=O)CCSC2=N1 (stereo not given) | 15.3%
O=C(CSc1ccccn1)Nc1ccc2c(c1)C(=O)c1ccccc1C2=O | 54.6%
O=S(=O)(NC(c1cccs1)C(Cl)(Cl)Cl)c1ccc(Cl)cc1 (stereo not given) | 7%
Cc1cc(C)nc(NS(=O)(=O)c2ccc(NC(=S)NC(=O)c3ccc(Br)cc3)cc2)n1 | 2.6%
COc1cccc(Nc2nc(-c3ccc(S(=O)(=O)N4CCOCC4)cc3)cs2)c1 | 10.4%
O=C1/C(=C\c2ccc3c(c2)OCO3)SC(=S)N1CCc1ccccc1 | -2.3%
O=C(Nc1ccc2nc3c4ccccc4c4ccccc4c3nc2c1)N1CCOCC1 | 77.1%
CCOc1ccc(-n2c(O)c(C=C3C=CC=N3)c(=O)[nH]c2=O)cc1 | 13.1%
O=C(N/N=C/c1cccnc1)c1cc(-c2ccc3ccccc3c2)n[nH]1 | -3.8%
O=C(Nc1ccc([N+](=O)[O-])cn1)c1cc(-c2ccc(Cl)c(Cl)c2)nc2ccccc12 | 52.4%
O=S(=O)(c1ccc(C=Nc2ccc(Br)cc2)cc1)c1ccc(C=Nc2ccc(Br)cc2)cc1 | -8.7%
Cc1ccc2c(c1)NC(c1ccc(Cl)cc1Cl)C1=C(CC(C)(C)CC1=O)N2 (stereo not given) | 13.5%
COc1cc(C(=O)Nc2ccc(Br)cn2)cc(OC)c1OC | -1.3%
COc1ccccc1/C=C1\SC(=S)N(CCC(=O)NNC(=O)c2ccccc2O)C1=O | 14.7%
COC(=O)c1c(-c2cc(C)ccc2C)csc1N | -6.2%
CC(=NCCN1CCNCC1)C1=C(O)CC(C)(C)CC1=O | -4.3%
COc1ccc(C(=O)NC(=S)NCc2ccco2)cc1 | 9.4%
CN1CCN(C(=O)C(=O)Nc2cccc3ccccc23)CC1 | -2.6%
COc1ccc(CC(=O)Nc2ccc(Br)c(C)c2)cc1 | 7.5%

SMILES | displacement
COCCOC(=O)c1ccc(NC(=O)COc2cccc(C)c2C)cc1 | 1.9%
COc1ccc(C=C2C(=O)N(C)C(=O)N(C)C2=O)cc1O | -7.9%
Cc1ccc2nc(-c3ccc(C)c(NC(=O)c4ccc5ccccc5c4)c3)oc2c1 | -11.3%
COc1ccc(C2C(C(=O)c3cccs3)=C(O)C(=O)N2c2nncs2)cc1OC (stereo not given) | 84.6%
CC1=C(C(=O)OC2CCCCC2)C(c2ccc(Br)cc2)NC(=O)N1 (stereo not given) | 17.5%
O=C(NCCNc1ccc(Cl)cc1[N+](=O)[O-])c1ccccc1F | -0.6%
Cc1cc(C)cc(N2C(=O)NC(=O)/C(=C\c3ccc(F)cc3)C2=O)c1 | 7.7%
COc1cc(N=Cc2c(O)n(-c3ccc(Cl)cc3)c(=O)[nH]c2=O)cc(OC)c1 | 70.5%
O=C(CCN1C(=O)/C(=C/c2cccs2)SC1=S)Nc1cccnc1 | 135%
CCN(CC)CCSc1nc(O)c(C2CCCCC2)c(=O)[nH]1 | -6.4%
Cc1ccc(S(=O)(=O)N/N=C/c2ccc(-c3ccc([N+](=O)[O-])cc3C)o2)cc1 | 52.8%
CC(C)(C)OC(=O)C1C(=O)CC(C)(O)C(C(=O)OC(C)(C)C)C1c1ccccc1 (stereo not given) | -1.3%
CCO/C=C1\C(=O)N(CC)c2ccccc21 | 19.1%
CCOC(=O)C1=C(O)/C(=C\c2ccc(OC)cc2)N=C1C | 4.4%
O=c1[nH]c(/C=C/c2ccc(OCc3ccccc3)cc2)c([N+](=O)[O-])c(=O)[nH]1 | 114%
COc1ccc(C2NCCc3c2[nH]c2ccccc32)cc1OC (stereo not given) | 8.4%
Cc1cccc(NC(=O)/C(C#N)=C\c2ccc(Sc3ccccc3)o2)c1C | 74.9%
COCCNC(=O)c1nn2c(C(F)(F)F)cc(-c3ccc(OC)cc3)nc2c1Cl | -2.4%
COc1cc(OC)cc(C(=O)Nc2ccc(-c3nc4cc(C)cc(C)c4o3)cc2)c1 | 55.3%
Cc1cc(=O)oc2cc(OCC(=O)OC(C)C)ccc12 | 1.9%
O=c1oc2ccccc2nc1/C=C(\O)c1cccs1 | 61.3%
Cc1cc(/C=C2\SC(=S)NC2=O)c(C)n1-c1cccc([N+](=O)[O-])c1 | 7.1%

SMILES | displacement
Cc1cccc(N2C(=O)/C(=C/c3ccco3)SC2=S)c1C | 1.9%
O=c1[nH]c(=O)n(Cc2ccc(F)cc2)c(O)c1/C=C1/C=CC=N1 | 32%
N#Cc1c(NC(=O)c2ccc(C(=O)O)cc2C(=O)O)sc2c1CCCC2 | 11%
O=C(CCCN1C(=O)/C(=C\c2cccs2)SC1=S)Nc1cccnc1 | -0.9%
COc1ccc(-c2ccc(/C=C/C(=O)c3ccc(C)cc3)o2)cc1 | 91.1%
CC1CC(C)CN(C(=O)c2ccc(Cl)cc2Cl)C1 (stereo not given) | -3.8%
COc1cc(OC)c(/C=C2/SC(NC(C)=O)=NC2=O)cc1Br | 138%
COc1ccc(CNC(=O)c2c(-c3c(Cl)cccc3Cl)noc2C)cc1 | 0.9%
O=C1CS/C(=N/N=C/c2c3ccccc3cc3ccccc23)N1 | -1.8%
CC(C)(C)C1(O)CC(c2ccccc2)=NO1 (stereo not given) | 18.6%
CCc1ccc(OCC(=O)Nc2ccc(-c3nc4ccccc4o3)c(O)c2)cc1 | 0.8%
COC(=O)c1cc(NC(=O)COc2ccccc2[N+](=O)[O-])cc(C(=O)OC)c1 | 13%
O=C(Nc1ccc(Cl)c(-c2nc3ccccc3o2)c1)c1cccc(F)c1 | -5.1%
COc1ccc(N(CC(=O)Nc2cccc(C)c2)S(=O)(=O)c2ccc(C)cc2)c(OC)c1 | 3.6%
CCCOc1ccc(C2=NNC(=O)CC2)cc1 | 3.6%
CCCOc1cccc(C(=O)Nc2ccc(I)cc2Cl)c1 | 10.7%
CCOC(=O)C1=C(C)N=c2s/c(=C\c3ccc(OC)cc3)c(=O)n2C1c1ccc(Cl)cc1 (stereo not given) | 18.8%
CC1(C)CC(NCC(=O)OC2CCCCC2)CC(C)(C)N1 | 12.1%
Cc1cccc(N2CCN(C3=NC(=O)/C(=C/c4ccc(-c5cccc([N+](=O)[O-])c5)o4)S3)CC2)c1 | 9.8%
COc1cccc(/C=c2/sc3nc4ccccc4n3c2=O)c1 | 92.4%
O=C(NC(=S)NC1CCSC1=O)c1ccco1 (stereo not given) | 1%
C/C(=N/NC(=O)COc1ccc(C)cc1)c1ccc([N+](=O)[O-])cc1 | 1.6%

SMILES | displacement
CC(=O)N/C(=C\c1ccccc1)C(=O)NC(CC(C)C)C(=O)O (stereo not given) | -2.1%
Cc1ccc(-c2nc3ccccc3o2)cc1NC(=O)/C=C/c1cccc([N+](=O)[O-])c1 | 74.2%
CCOC(=O)C1=C(C)N=c2s/c(=C\c3cn(C)c4ccccc34)c(=O)n2C1c1cccs1 (stereo not given) | 11.5%
CC(C)OC(=O)c1ccc(NC(=O)c2cncc(Br)c2)cc1 | 12.3%
CCCCc1ccc(-c2csc(/C(C#N)=C/c3ccc(O)c(OC)c3)n2)cc1 | 2.4%
Cn1c(=O)c(C2=NS(=O)(=O)c3ccccc3N2)c(O)c2ccccc21 | 2.1%
COc1cc(/C=C(\C#N)c2ccc([N+](=O)[O-])cc2)c(OC)cc1Br | 14.7%
CCOc1c(I)cc(/C=C2\C(=O)ON=C2c2ccccc2)cc1OC | 3.5%
Cc1cc(C=C2C(=O)NC(=O)NC2=O)c(C)n1-c1ccc(F)cc1 | 4.7%
Cc1ccc(-n2ccc(N)c(C#N)c2=O)cc1 | 3.3%
O=C1CC(c2ccccc2)CC(O)=C1C=Nc1ccc(Br)cc1 (stereo not given) | -3.8%
Cc1oc2ccc(OCc3ccccc3Cl)cc2c1C(=O)O | 5.8%
CC(C)CC(NC(c1ccccc1)(c1ccccc1)c1ccccc1)C(=O)O (stereo not given) | 8.9%
COc1cc(OC)c(C=Nc2ccccc2C(=O)Nc2ccccc2)cc1Br | -6%
CC1=CC(=O)C=C/C1=N\OS(=O)(=O)c1ccccc1 | 25.4%
COc1ccc(/C=C(/C#N)c2nc(-c3ccc(Br)cc3)cs2)cc1OC | 101%
O=C(Nc1ncc(Cc2ccc(F)cc2)s1)C1CCCO1 (stereo not given) | 15.4%
O=C1OC(c2ccc(F)cc2)=N/C1=C\c1cccc(Br)c1 | 74.2%
C=CCN1C(=O)/C(=C\c2ccc(-c3ccc([N+](=O)[O-])cc3Cl)o2)C(=O)NC1=S | 21%
O=C(Nc1ccc(Cc2ccncc2)cc1)c1ccc(Br)o1 | 13.1%
COc1cc(OC)cc(C(=O)Nc2cc(-c3nc4cc(Cl)ccc4o3)ccc2C)c1 | 110%
O=C(NC(=S)Nc1ccc(-c2nc3ccccc3o2)cc1)c1ccco1 | 11.6%

SMILES | displacement
COc1ccc2nc(NC(=O)COc3ccc(Cl)cc3)sc2c1 | 14.5%
Cc1ccccc1N1C(=O)c2ccc(C(=O)O)cc2C1=O | -3.3%
Cc1ccc(-c2nn(-c3ccccc3)cc2/C=C(\C#N)C(N)=O)o1 | 61.7%
Cc1ccsc1/C=C1\SC(=S)N(C(C)c2ccccc2)C1=O (stereo not given) | -6.6%
COc1ccc(C2CC(c3ccc(F)cc3)=NN2c2cccc(F)c2)cc1OC (stereo not given) | -6.2%
O=C1c2ccccc2-c2onc3ccc(Nc4cccc([N+](=O)[O-])c4)c1c23 | 24.2%
Cc1cccc(OCCOc2ccccc2/C=C2/SC(=S)N(C)C2=O)c1 | -0.4%
CC1=C(C(=O)OCCc2ccccc2)C(c2ccccc2Cl)CC(=O)N1 (stereo not given) | -7.2%
CCOc1ccc(C(=O)Nc2ccc(O)c(-c3nc4ccccc4s3)c2)cc1Cl | 6.3%
CCc1nc2ccccc2n1CC(O)COC1CCCCC1 (stereo not given) | -10.7%
Cc1ccc(-n2nc3cc(C)c(NC(=O)c4ccccc4)cc3n2)cc1 | -4.4%
Cc1cccc(/C=C2/SC(=S)N(CN3CCCCC3)C2=O)c1 | 11.3%
CCC1S/C(=N\N=C\c2cccc3ccccc23)NC1=O (stereo not given) | 127%
CCc1ccccc1OCCCNC(C)(C)C | 1.5%
O=C(NC1CCCCC1)c1ccc(Cl)c(Cl)c1 | 3.3%
CCOC(=O)C1=C(C)NC(C)=C(C(=O)OCC)C1c1ccc(F)cc1 | 0%
Cc1cc(N2C(=O)NC(=O)/C(=C\C=C\c3ccco3)C2=O)ccc1Br | -3.7%
CN(C)/C(=N\S(=O)(=O)c1ccc(Br)cc1)c1ccccc1 | 96.8%
CC1CCc2c(nc3ccccc3c2C(=O)O)C1 (stereo not given) | -14.7%
O=C1C2=C(Nc3ccccc3SC2c2ccc([N+](=O)[O-])cc2)c2ccccc21 (stereo not given) | -6%
O=C1NC(=O)/C(=C\c2ccc(O)cc2)S1 | 1.8%
COc1cc(/C=C2\SC(NC(C)=O)=NC2=O)cc(Br)c1OC | 11.8%
